# Measured values published in PubChem BioAssay (NCI).
# The panel holds about 83,000 compounds, 20% with a hit somewhere; the sample as a whole holds those more often.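 Treatment: one concentration, 48 hours, 96-well format. Scoring: percent growth, with anything below 10 considered active.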 Values without a mark were called inactive. Calls of active or inactive are those of the source.
# Experiments:
# Assay in all cases: NCI-60 one-dose screen, 48 h (100 = growth as untreated, 0 = no growth, -100 = all killed)
# Conditions in all cases: 10 µM unless noted
# RPMI-8226 leukemia = test system: RPMI-8226 leukemia
# OVCAR-5 ovarian = test system: OVCAR-5 ovarian
# NCI/ADR-RES ovarian = test system: NCI/ADR-RES ovarian
# OVCAR-8 ovarian = test system: OVCAR-8 ovarian
# OVCAR-4 ovarian = test system: OVCAR-4 ovarian
# SK-OV-3 ovarian = test system: SK-OV-3 ovarian
# IGROV1 ovarian = test system: IGROV1 ovarian
# OVCAR-3 ovarian = test system: OVCAR-3 ovarian
# HS 578T breast = test system: HS 578T breast
# T-47D breast = test system: T-47D breast
SMILES,growth (RPMI-8226 leukemia),growth (OVCAR-5 ovarian),growth (NCI/ADR-RES ovarian),growth (OVCAR-8 ovarian),growth (OVCAR-4 ovarian),growth (SK-OV-3 ovarian),growth (IGROV1 ovarian),growth (OVCAR-3 ovarian),growth (HS 578T breast),growth (T-47D breast)
CC(C)Sc1nc(Nc2ccc(S(N)(=O)=O)cc2)c(C#N)c(-c2ccc(F)cc2)n1,58.1%,67.3%,32.5%,,,,,,,
Clc1ccc2c(NCCCn3ccnc3)c3oc4ccccc4c3nc2c1,26.4%,,45%,32.1%,55%,104%,32.9%,68.4%,61.6%,60.1%
CCN1C(=S)N(c2ccccc2)C2NC(=O)N(/N=C/C=C/c3ccccc3OC)C21 (stereo not drawn),92.6%,,99.4%,73.1%,81.1%,115%,92.1%,93.9%,78.7%,93.3%
CN1C(=O)N(c2ccccc2)C2N=C(N/N=C/c3ccccc3)SC21 (stereo not drawn),22.5%,,30.7%,25.7%,68.3%,37.1%,38.2%,13.2%,2.36% (active),32.6%
CCOC(=O)c1sc(NCC(=O)Nc2cccc([N+](=O)[O-])c2)c(C(=O)OCC)c1C,-31.6% (active),,,1.78% (active),-26% (active),,,-4.13% (active),-10.4% (active),-10.9% (active)
Cc1c(NC(=O)CSc2nc3sc4c(c3c(=O)n2-c2ccc(Cl)cc2)CCCC4)c(=O)n(-c2ccccc2)n1C,86.7%,,101%,97.1%,91.9%,93.8%,84.9%,100%,88.3%,90.1%
COc1ccccc1/C=C/C=N/NC1=NC2C(S1)N(C)C(=O)N2C (stereo not drawn),10.6%,,28.9%,31.1%,72%,32.9%,46%,-12% (active),3.97% (active),31.2%
CCOc1ccc2nc(NC(=O)c3ccc(C(F)(F)F)cc3)sc2c1,100%,,,107%,107%,,113%,109%,114%,97.7%
COc1cc(-c2nc3ccc(-c4nnc(SCC(=O)Nc5ccc(C(=O)/C=C/c6ccc(Cl)cc6)cc5)o4)cc3[nH]2)cc(OC)c1OC,57.2%,,106%,92.5%,100%,121%,81.6%,97.9%,87.9%,80.4%
Cn1ccnc1C(=O)/C=C/c1ccc(NC(=O)Nc2ccc(Cl)cc2)cc1,63.2%,,76.2%,81.9%,76.3%,84.3%,96.7%,84.2%,77%,62.7%
COc1cccc(-c2nn(-c3ccccc3)cc2-c2ccnc(N3CCN(C(=O)Nc4ccc(F)cc4)CC3)c2)c1,21.4%,,33.4%,48.8%,51.2%,107%,79.1%,,85.8%,3.31% (active)
CNC(=O)c1cc(-c2ccc(NC(=O)Nc3ccc(N4CCOCC4)c(C(F)(F)F)c3)cc2)nc2cccnc12,9.25% (active),,68.6%,49.9%,49.3%,93.4%,57.5%,,32.2%,39.6%
Clc1ccc2oc3c(OCCCn4ccnc4)c4ccccc4nc3c2c1,67%,,56.4%,44.3%,74.5%,112%,55%,101%,87.8%,74.6%
O=C(NNc1nc2cc(F)ccc2n2c(CN3CC4(COC4)C3)ccc12)c1cnccn1,22%,,22%,8.35% (active),33.3%,15.2%,18.6%,16.1%,65.3%,26.2%
COc1ccc(-c2cc(C(=O)N=Nc3c(O)[nH]c4ccccc34)c3ccccc3n2)cc1OC,99.4%,,92.1%,98%,99.3%,103%,90.2%,109%,97%,87.3%
Cn1ccnc1C(=O)/C=C/c1ccc(NC(=O)Nc2ccccc2)cc1,8.95% (active),,22.2%,-1.17% (active),42.7%,13.3%,,6.45% (active),5.48% (active),15.7%

SMILES,growth (RPMI-8226 leukemia),growth (OVCAR-5 ovarian),growth (NCI/ADR-RES ovarian),growth (OVCAR-8 ovarian),growth (OVCAR-4 ovarian),growth (SK-OV-3 ovarian),growth (IGROV1 ovarian),growth (OVCAR-3 ovarian),growth (HS 578T breast),growth (T-47D breast)
COc1ccc(C(=O)/C=C/c2ccc(OCc3ccc(Cl)cc3)c(OC)c2)cc1OC,-2.25% (active),,55.2%,58.4%,68.6%,82.9%,73.5%,78.5%,82%,50.6%
Nc1cc(-c2c[nH]c3ccc(Cl)cc23)nc2cc(-c3c[nH]c4ccc(Cl)cc34)nn12,59.4%,,60.4%,70.7%,58.6%,119%,41.7%,75.9%,74.3%,51.6%
Nc1c(C(=O)Nc2ccc(C(F)(F)F)cc2)sc2nc(-c3cnccn3)cc(-c3cccs3)c12,72.2%,,78.2%,66.7%,63.5%,88.1%,83.9%,96%,70.3%,90.3%
CN1CCN(Cc2ccc(NC(=O)c3cncc(C#Cc4cnc5ccc(N6CCSCC6)nn45)c3)cc2C(F)(F)F)CC1,-7.39% (active),,-11.6% (active),-67.7% (active),-13.7% (active),-19.8% (active),-9.25% (active),-59.6% (active),-24.7% (active),34.1%
NS(=O)(=O)c1cccc(Nc2nc(SCC(=O)c3ccc(Cl)cc3)nc3ccccc23)c1,65.4%,,91.1%,39.9%,22.5%,103%,76.3%,85.8%,43.5%,63.3%
O=C1Nc2cc(Cl)ccc2/C1=C\c1ccc(OCc2ccc([N+](=O)[O-])cc2)cc1,55.6%,,73.3%,78.8%,43.6%,98%,64.5%,87.8%,60.9%,51.9%
COc1cccc(OC)c1-c1nnn(C)c1C(=S)N1CCN(c2ccc([N+](=O)[O-])cc2Cl)CC1,77.5%,,93.6%,95.4%,91.9%,110%,78.1%,112%,95%,101%
O=c1[nH]c2ccc(Cl)cc2cc1CSc1ccccc1Nc1nccc(-c2ccc(Cl)cc2)n1,84%,,117%,96.5%,89%,122%,82.7%,89.3%,91.2%,84.8%
CC(O)C(NC(=O)C1CCCN1C(=O)CNC(=O)C1CC(=O)NCC(=O)NC(Cc2c[nH]c3ccccc23)C(=O)NC(Cc2ccc(O)cc2)C(=O)NCC(=O)NC(CO)C(=O)NC(CCC(N)=O)C(=O)NC(Cc2c[nH]c3ccccc23)C(=O)N1)C(=O)NCC(=O)NC(CCC(N)=O)C(=O)NC(CCCNC(=N)N)C(=O)NC(CC(=O)O)C(=O)O (stereo not drawn),83.5%,,104%,101%,99.8%,106%,105%,102%,102%,106%
CCCSc1nc(Nc2ccc(/C(C)=N\NC(N)=S)cc2)c(C#N)c(-c2ccc(OC)cc2)n1,71.9%,,56%,30.7%,28%,97.3%,81%,67.3%,25.3%,86.6%
CN(C)CCCOc1c2ccccc2nc2c1oc1ccc(Cl)cc12,-20.8% (active),,3.58% (active),16.4%,17.3%,20.5%,-5.97% (active),22%,25.7%,31.2%
Cc1nc(-c2cc3ccccc3oc2=O)ccc1C(=O)/C=C/c1ccc(Cl)c(Cl)c1,101%,,105%,99.5%,107%,127%,104%,111%,90.7%,104%
CCCCN1C(=O)/C(=c2\sc3n(c2=O)C2C(NN=3)N(CC)C(=O)N2CC)c2cc(Cl)ccc21 (stereo not drawn),70.2%,,79.4%,95.6%,89.7%,106%,65.3%,71.8%,66.9%,75%
COc1ccc(CNS(=O)(=O)/N=C2\NC(=O)NC2=C(Cl)Cl)cc1,15.3%,,,10.8%,69.1%,,43.5%,30%,44%,44%
CS(=O)(=O)c1ccc(-n2cc(/C=C/C(=O)c3ccc(NC(=O)CO[N+](=O)[O-])cc3)c(-c3ccc(Cl)cc3)n2)cc1,108%,,94.4%,92.5%,114%,89.7%,94.4%,111%,83.6%,104%
